Several values for one entry are separate records, joined by “and”; a condition that tells them apart may be missing. Identical values can stand only once. A number with no mark means an inactive call. Results filed as inconclusive are left out. Activity calls are given as the source filed them. Unless noted, calls follow the shape of the dose curve; as a rule, active = well fitted curve in the direction sought with a large enough effect; inconclusive = small, poorly fitted or top-dose-only effect, or another doubt; inactive = no such curve, though single readings can be large; an effect the other way counts as inactive or inconclusive.

Assay [1] in a line: Cellular Toxicity (caspase-3) SHSY5Y (AID 657). The method in brief:
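Cells plated and incubated 5 h at 37 °C, dosed over a concentration range, incubated 16 h, then given Caspase-Glo 3/7 reagent for 1 h at room temperature before luminescence reading. Staurosporine (10 uM) defined full stimulation.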

Assay [2] can be described thus: Cellular Toxicity (caspase-3) BJ (AID 658).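 Also: 0% = DMSO basal and 100% = 10 µM staurosporine.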 An outline of the steps:
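Luminescent aminoluciferin-substrate cleavage reports caspase 3/7 activity in normal human BJ fibroblasts after 16 hr compound exposure at 37 °C. Normalized to DMSO (basal) and 10 uM staurosporine (100%); AC50 from Hill fit of concentration-response.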

Assay [3] in a line: Cellular Toxicity (caspase-3) N2a (AID 665).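 Also: compound exposure lasted 16 h at 37 °C before readout.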 An outline of the steps:
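Mouse N2a neuroblastoma cells (1500/well) were treated with compounds for 16 h at 37 °C, then caspase-3/7 activity was read by Caspase-Glo luminescence after 1 h at room temperature. Data were normalized to DMSO and 10 uM staurosporine; AC50 from Hill fits.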

Assay [4] can be described thus: Cellular Toxicity (caspase-3) Renal Proximal Tubule (AID 667).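 Also: cells exposed to compound for 16 hours at 37 °C before detection; 0% = DMSO basal and 100% = 10 µM staurosporine.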 The method in brief: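 In qHTS format, rat primary proximal tubule cells seeded at 1000 per well are exposed to compounds for 16 hours at 37 °C. An increase in Caspase-Glo 3/7 luminescence indicates caspase activation.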
The nature of assay [5]: MultiTox-Fluor Cytotoxicity Assay - LYMP1-001 - Dead Cells (AID 946). The method in brief: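 Cytotoxicity as increased dead-cell protease fluorescence (bis-AAF-R110, 485/520 nm), read 60 min after MultiTox-Fluor reagent. Human lymphoblastoid line exposed 16 h; Hill-fitted AC50, with DMSO as 0% and 15 uM tetraoctylammonium bromide as 100%.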
The nature of assay [6]: Cell Viability - LYMP1-002 - Assay at 16 hr (AID 948).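 Also: 0% = DMSO alone and full effect = 92 µM tetraoctylammonium bromide.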 The method in brief:
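Acute cytotoxicity is scored as a concentration-dependent fall in intracellular ATP in a human lymphoblastoid line (LYMP1-002) after 16 hr compound exposure at 37 C, measured by luciferase luminescence.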

The nature of assay [7]: MultiTox-Fluor Cytotoxicity Assay - LYMP1-003 - Dead Cells (AID 961). Also: nearly all actives have a fitted effect of over 70% in size. The method in brief: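 Dead-cell protease release, detected as bis-AAF-R110 fluorescence at 485/520 nm, was measured in LYMP1-003 cells after 16 h compound treatment at 37 C. AC50 values came from Hill-modeled qHTS curves normalized to DMSO (0%) and 15 uM tetraoctylammonium bromide (100%).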
The nature of assay [8]: Cell Viability - LYMP1-003 - Assay at 24 hr (AID 963).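 Also: plate controls were DMSO only for no effect and tetraoctylammonium bromide positive control for full effect.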 An outline of the steps:
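Human lymphoblastoid LYMP1-003 cells (2500/well) were rested 5 hr at 37 C, then exposed to compounds in complete medium for 24 hr at 37 C. Cellular ATP was quantified by CellTiter-Glo luminescence, and AC50 values came from Hill fits of concentration-response data.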

Assay [9] in a line: Cell Viability - LYMP2-003 (AID 965).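 Also: cells exposed to compounds for 24 h before reading; 0% = DMSO only and full effect = 92 µM tetraoctylammonium bromide; nearly all actives have a fitted effect of over 50% in size.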 The method in brief: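 Acute cytotoxicity is scored as a concentration-dependent drop in intracellular ATP, measured by luciferase luminescence in human lymphoblastoid cells treated for 24 hours at 37 C. AC50 values derive from Hill-equation modelling.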
Assay [10] can be described thus: Cell Viability - LYMP2-013 (AID 970).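 Also: series mostly up to about 92 µM; 0% = DMSO only and full inhibition = tetraoctylammonium bromide control; nearly all actives have a fitted effect of over 55% in size.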 The method in brief: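 Human lymphoblastoid cells, 2500/well, were preincubated 5 hr at 37 C, then treated with compounds for 24 hr at 37 C in complete medium. Intracellular ATP was read by CellTiter-Glo luminescence; AC50 from Hill-equation fits of concentration-response data.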
Assay [11] can be described thus: Cell Viability - LYMP2-019 (AID 973).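 Also: 0% = DMSO alone and full effect = 92 µM tetraoctylammonium bromide; nearly all actives have a fitted effect of over 55% in size.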 An outline of the steps:
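Human lymphoblastoid cells were seeded at 2500 cells/well, preincubated 5 hr at 37 C, then exposed to compounds for 24 hr at 37 C in complete medium. Intracellular ATP was measured by CellTiter-Glo luminescence; AC50 from Hill fits.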

Assay [12] can be described thus: Cell Viability - LYMP2-008 (AID 980). Also: nearly all actives have a fitted effect of over 60% in size. Also: potency is read from the fitted curve at half-maximal effect. The method in brief: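 Human lymphoblastoid cells (2500/well) were plated, held 5 hr at 37 C, then exposed to compounds for 24 hr at 37 C in complete medium. Intracellular ATP was read by CellTiter-Glo luminescence; AC50 from Hill-fitted concentration-response.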
The nature of assay [13]: Cell Viability - LYMP2-012 (AID 982).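 Also: cellular ATP by luciferase luminescence where a drop means cytotoxicity; cells exposed to compound for one day before reading; 0% = DMSO only and full loss = 92 µM tetraoctylammonium bromide; nearly all actives have a fitted effect of over 55% in size.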
The nature of assay [14]: Cell Viability - LYMP2-016 (AID 984). Also: % is scaled to controls: 0 for no effect and ±100 for the full control effect; nearly all actives have a fitted effect of over 55% in size. The method in brief: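 Acute toxicity in a Coriell human lymphoblastoid line is scored as loss of intracellular ATP over 24 h of treatment in complete medium. CellTiter-Glo signal is fitted across concentrations with the Hill equation to give AC50.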
Assay [15] can be described thus: Cell Viability - LYMP1-002 - Assay at 24 hr (AID 993). Also: % is scaled to controls: 0 for no effect and ±100 for the full control effect. The method in brief:
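Human lymphoblastoid LYMP1-002 cells, 2500/well in complete medium, were treated with compounds for 24 h at 37 C; intracellular ATP was read by CellTiter-Glo luminescence. AC50 values came from Hill-equation fits of qHTS concentration-response data.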

Assay [16] can be described thus: Cell Viability - LYMP1-002 - Assay at 40 hr (AID 994).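 Also: 0% = DMSO only and full inhibition = 92 µM tetraoctylammonium bromide; nearly all actives have a fitted effect of over 60% in size.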 The method in brief: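 Human lymphoblastoid cells, 2500/well in complete medium, were preincubated 5 hr at 37 C, then exposed to compounds for 40 hr at 37 C. Intracellular ATP was read by CellTiter-Glo luminescence after 30 min at room temperature; AC50 from Hill-equation fits.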
A short description of assay [17]: qHTS Assay for Identification of Small Molecule Inducers of Hypoxia Response (AID 2120; active = well fitted curve in the direction sought with a large enough effect in the signal ratio, with a control signal flat, not every such curve was filed as active; the % refers to the signal ratio; also: 0% is about no effect). An outline of the steps: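 HRE-beta-lactamase reporter in CellSensor HRE-bla ME-180 cells, 2500 cells/well in Opti-MEM with 0.5% dialyzed FBS; compounds tested as titration series, 17 h at 37 degrees C. CCF4 substrate 2.5 h at room temperature; AC50 from 460/530 nm ratio.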
Background: In qHTS, concentration-response curves come from the screen itself.

Assay [18] has as its target Peroxisome proliferator-activated receptor alpha (Homo sapiens) (UniProt Q07869). Kind of assay: qHTS assay for small molecule agonists of the peroxisome proliferator-activated receptor alpha (PPARalpha) signaling pathway (AID 651778). Also: % of control where 0% means no effect. The conditions noted are these: PathHunter PPARalpha complementation, chemiluminescence, 6 h; active compounds read high. The method in brief: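 Cells plated at 2,000/well and held overnight at 37 C, 5% CO2, then compound added by pin tool for 6 hr; after PathHunter detection reagent and 60 min at room temperature, chemiluminescence from enzyme complementation was read.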

Assay [19] is described as follows: qHTS assay for cell viability of HEK293 cells (AID 743288). Also: % is scaled to controls: 0 for no effect and ±100 for the full control effect; nearly all actives have a fitted effect of over 50% in size. As to conditions: ATP luminescence (CellTiter-Glo), 18 h, active compounds read low. An outline of the steps:
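The Tox21 protocol used parental HEK293 cells treated for 18 h at 37 C with compounds delivered by pintool; ATP-coupled luminescence after 30 min at room temperature gave viability.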

A short description of assay [20]: qHTS assay for cell viability of the p53RE-bla HCT-116 cell line (AID 743292). The method in brief: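 ATP-based luminescence, 16 h compound exposure at 37 C, p53RE-bla HCT-116 cells at 4,000/well.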

Sequence of Peroxisome proliferator-activated receptor alpha (Homo sapiens) (Q07869 whole entry, looked up): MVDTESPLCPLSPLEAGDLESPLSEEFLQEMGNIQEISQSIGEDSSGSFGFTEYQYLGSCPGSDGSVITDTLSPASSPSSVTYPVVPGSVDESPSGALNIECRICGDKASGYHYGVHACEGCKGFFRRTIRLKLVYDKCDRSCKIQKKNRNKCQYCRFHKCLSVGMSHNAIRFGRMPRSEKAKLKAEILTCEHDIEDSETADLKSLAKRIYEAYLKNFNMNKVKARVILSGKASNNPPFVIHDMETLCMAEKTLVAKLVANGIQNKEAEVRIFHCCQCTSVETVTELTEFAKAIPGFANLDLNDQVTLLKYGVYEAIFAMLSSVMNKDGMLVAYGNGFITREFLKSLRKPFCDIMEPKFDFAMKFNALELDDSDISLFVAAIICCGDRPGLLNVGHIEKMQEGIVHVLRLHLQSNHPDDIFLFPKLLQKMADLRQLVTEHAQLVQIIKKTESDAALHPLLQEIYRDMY

Consider `Nc1ccc(Cl)c(Cl)c1`, for which the outcome in assay [1], in assay [2], in assay [3], in [4], in assay [5] and in assay [6] was inactive. For the same compound, the outcome in [8] was inactive. The Potency entry in assay [7], in assay [9], in assay [10], in assay [11], in [12] and in assay [13] was “inactive” in each case. Also, the Potency result in [14], in assay [15], in assay [16], in assay [17] and in assay [20] was “inactive” throughout. In addition, the max response in assay [18] was -1.3%; in assay [19], -1.26%.
Consider `c1ccc(N=NNc2ccccc2)cc1`, for which the call in assay [1], in assay [2], in assay [3], in assay [4], in assay [5] and in [6] was inactive. In addition, in [8], the outcome was inactive. Further, the Potency entry in [7], in assay [9], in assay [10], in assay [11], in assay [12] and in assay [13] was “inactive” each time. For the same compound, the Potency entry in [14], in assay [15], in [16], in [17] and in assay [20] was “inactive” in each case. The max response was -1.28% and 2.45% in assay [18]; 5.57% and -4.44% in assay [19].
With `ClCC(Cl)CCl`, the compound was called inactive in assay [1], in [2], in assay [3], in [4], in assay [5] and in assay [6]. In assay [8], the outcome was inactive. Further, the Potency entry in assay [7], in [9], in [10], in assay [11], in assay [12] and in assay [13] was “inactive” each time. Further, the Potency entry in [14], in assay [15], in [16], in assay [17] and in assay [20] was “inactive” in each case. The max response in assay [18] is -4.72% and -1.22%; in assay [19] it was -3.69% and -5.22%.
Take `CCCCC(CC)COC(=O)c1ccc(C(=O)OCC(CC)CCCC)c(C(=O)OCC(CC)CCCC)c1` (stereo not drawn): the outcome in [1], in [2], in assay [3], in [4], in [5] and in assay [6] was inactive. For the same compound, the compound was classed as inactive in [8]. For the same compound, the Potency entry in assay [7], in [9], in assay [10], in assay [11], in assay [12] and in assay [13] was “inactive” in each case. Further, the Potency entry in assay [14], in [15], in assay [16], in [17] and in [20] was “inactive” each time. For the same compound, the max response was -3.57% in assay [18] and -4.51% in assay [19].
`Nc1cccc2ccccc12`: the compound was classed as inactive in assay [1], in [2], in assay [3], in [4], in [5] and in assay [6]. Besides, the compound was classed as inactive in [8]. In addition, the Potency result in assay [7], in assay [9], in [13], in [14], in assay [15] and in assay [16] was “inactive” each time. In addition, the Potency entry in [17] and in [20] was “inactive” in each case. The Potency in [12] was 39.8 µM (active). The max response in assay [18] is -2.99%; in assay [19], -0.157%.
As to `CC(C)[C@]12CC(=O)[C@H](C)[C@H]1C2`, the compound was called inactive in [1], in assay [2], in assay [3], in [4], in assay [5] and in [6]. Besides, the call in assay [8] was inactive. Besides, the Potency result in assay [7], in assay [9], in assay [10], in assay [11], in assay [12] and in assay [13] was “inactive” in each case. Besides, the Potency result in [14], in assay [15], in [16], in [17] and in assay [20] was “inactive” throughout. For the same compound, the max response is 5.79% and -0.343% in assay [18]; 18.6% and -3.71% in [19].
In the case of `CC(C)Br`, the result in assay [1], in assay [2], in assay [3], in assay [4], in assay [5] and in assay [6] was inactive. In addition, in assay [8], the compound was called inactive. Further, the Potency result in assay [7], in [9], in assay [10], in [11], in [12] and in [13] was “inactive” throughout. Moreover, the Potency entry in assay [14], in [15], in [16], in assay [17] and in assay [20] was “inactive” throughout. Further, the max response was -8.27% in [18] and -0.407% in assay [19].

The record behind these values is PubChem BioAssay (NCATS).
